Measured values from PubChem BioAssay (NCATS).
Results filed as inconclusive are left out. The source made the active and inactive calls. The call rests on the fitted dose curve; in most records, active means well fitted curve in the direction sought with a large enough effect; inconclusive means small, poorly fitted or top-dose-only effect, or another doubt; inactive means no such curve, though single readings can be large; an effect the other way counts as inactive or inconclusive.

Experiments:
MKL-1 = experiment: qHTS assay to identify novel small-molecules to repurpose for Merkel cell carcinoma treatment (AID 1296009); details: MCC and control cell lines, CellTiter-Glo viability, 72 h; series mostly up to 46 µM; further: nearly all actives have a fitted effect of over 60% in size
Outline: (§1)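 Cell viability, measured as CellTiter-Glo luminescence, was normalized between DMSO and no-cell wells. The cells had been exposed to 8- or 11-point compound dilutions for 72 hr at 37 degree celsius.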

MKL-2 = experiment: as above; details: MCC and control cell lines, CellTiter-Glo viability, 72 h; series mostly up to 46 µM
Outline: as §1

NIH3T3 = experiment: as above; details: MCC and control cell lines, CellTiter-Glo viability, 72 h; at 44.8 µM (top of the series) unless noted
Outline: as §1

UISO = experiment: as above; details: MCC and control cell lines, CellTiter-Glo viability, 72 h; series mostly up to 46 µM
Outline: as §1

WaGa = experiment: as above; details: MCC and control cell lines, CellTiter-Glo viability, 72 h; series mostly up to 46 µM
Outline: as §1

C33A = experiment: Primary qHTS to identify gynecologic anti-cancer compounds using libraries of approved drugs and bioactive compounds (AID 1345084); details: Gynecologic cancer cell panel viability, ATPlite luminescence, 48 h; series mostly up to 57.5 µM; further: nearly all actives have a fitted effect of over 55% in size
Outline: (§2)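 Five-point cytotoxicity, 48 h drug exposure at 37 C, 5% CO2, on cells seeded 16 h beforehand. ATP content read by ATPlite luminescence.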

CAOV3 = experiment: as above; details: Gynecologic cancer cell panel viability, ATPlite luminescence, 48 h; series mostly up to 57.5 µM
Outline: as §2

CASKI = experiment: as above; details: Gynecologic cancer cell panel viability, ATPlite luminescence, 48 h; series mostly up to 57.5 µM
Outline: as §2

Es-2 = experiment: as above; details: Gynecologic cancer cell panel viability, ATPlite luminescence, 48 h; series mostly up to 57.5 µM
Outline: as §2

HeLa = experiment: as above; details: Gynecologic cancer cell panel viability, ATPlite luminescence, 48 h; series mostly up to 57.5 µM
Outline: as §2

Hek293T = experiment: as above; details: Gynecologic cancer cell panel viability, ATPlite luminescence, 48 h, control line for the selectivity index; series mostly up to 57.5 µM
Outline: as §2

JEG-3 = experiment: as above; details: Gynecologic cancer cell panel viability, ATPlite luminescence, 48 h; series mostly up to 57.5 µM
Outline: as §2

OV90 = experiment: as above; details: Gynecologic cancer cell panel viability, ATPlite luminescence, 48 h; series mostly up to 57.5 µM
Outline: as §2

PA-1 = experiment: as above; details: Gynecologic cancer cell panel viability, ATPlite luminescence, 48 h; series mostly up to 57.5 µM
Outline: as §2

SKOV3 = experiment: as above; details: Gynecologic cancer cell panel viability, ATPlite luminescence, 48 h; series mostly up to 57.5 µM
Outline: as §2

Tov-21-G = experiment: as above; details: Gynecologic cancer cell panel viability, ATPlite luminescence, 48 h; series mostly up to 57.5 µM
Outline: as §2

Tov112D = experiment: as above; details: Gynecologic cancer cell panel viability, ATPlite luminescence, 48 h; series mostly up to 57.5 µM
Outline: as §2

[1] = Drug repurposing screens with cells derived from glioblastoma tumor samples (AID 1345199); details: GBM patient neurospheres viability, ATP luminescence, 48 h; further: nearly all actives have a fitted effect of over 40% in size
Outline: (§3)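 Primary testing used CD133+ neurospheres from four GBM patients, seven concentrations, 48 h exposure and ATP-based viability; confirmation added three slower-growing patient lines.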

astro = experiment: as above; details: viability, ATP luminescence, 48 h; series mostly up to 45.9 µM
Outline: as §3

[2] = at 45.9 µM (top of the series), tumour line B
[3] = at 45.9 µM (top of the series), tumour line D
[4] = at 46.1 µM (top of the series), tumour line C
On the % scale 0 is the no-effect control and ±100 the full control effect.

COc1cc(OC)c(C(=O)CCCN2CCCC2)c(OC)c1
inactive: Potency (MKL-1) | Potency (MKL-2) | outcome (NIH3T3) | Potency (UISO) | Potency (WaGa) | Potency (C33A) | Potency (CAOV3) | Potency (CASKI) | Potency (Es-2) | Potency (HeLa) | Potency (Hek293T) | Potency (JEG-3) | Potency (OV90) | Potency (PA-1) | Potency (SKOV3) | Potency (Tov-21-G) | Potency (Tov112D) | activity, negative = cell killing ([1]; at 20 µM (top of the series), tumour line C) 0.201% | activity, negative = cell killing ([1]; at 21.2 µM (top of the series), tumour line B) -11.8% | activity, negative = cell killing ([1]; at 21.2 µM (top of the series), tumour line D) -17.1% | activity, negative = cell killing ([1]; at 21.3 µM (top of the series), tumour line A) -24.2% | Potency (astro)

O=C(NCCO[N+](=O)[O-])c1cccnc1
inactive: Potency (MKL-1) | Potency (MKL-2) | outcome (NIH3T3) | Potency (UISO) | Potency (WaGa) | Potency (C33A) | Potency (CAOV3) | Potency (CASKI) | Potency (Es-2) | Potency (HeLa) | Potency (Hek293T) | Potency (JEG-3) | Potency (OV90) | Potency (PA-1) | Potency (SKOV3) | Potency (Tov-21-G) | Potency (Tov112D) | Potency (astro)

CC(C)[C@H](N)C(=O)OCCOCn1cnc2c(=O)[nH]c(N)nc21
inactive: Potency (MKL-1) | Potency (MKL-2) | outcome (NIH3T3) | Potency (UISO) | Potency (WaGa) | Potency (C33A) | Potency (CASKI) | Potency (Es-2) | Potency (HeLa) | Potency (Hek293T) | Potency (JEG-3) | Potency (OV90) | Potency (PA-1) | Potency (SKOV3) | Potency (Tov-21-G) | Potency (Tov112D) | activity, negative = cell killing [1, 2] -5.53% | activity, negative = cell killing [1, 3] -4.6% | activity, negative = cell killing [1, 4] 14.5% | Potency (astro)

Nc1ccc(S(N)(=O)=O)cc1
inactive: Potency (MKL-1) | Potency (MKL-2) | outcome (NIH3T3) | Potency (UISO) | Potency (WaGa) | Potency (C33A) | Potency (CAOV3) | Potency (CASKI) | Potency (Es-2) | Potency (HeLa) | Potency (Hek293T) | Potency (JEG-3) | Potency (OV90) | Potency (PA-1) | Potency (Tov-21-G) | Potency (Tov112D) | activity, negative = cell killing [1, 2] -13.5% | activity, negative = cell killing [1, 3] -7.18% | activity, negative = cell killing ([1]; at 46 µM (top of the series), tumour line A) -12.5% | activity, negative = cell killing [1, 4] 10.5% | Potency (astro)

Nc1nc(OCc2ccccc2)c2[nH]cnc2n1
inactive: Potency (MKL-1) | Potency (MKL-2) | outcome (NIH3T3) | Potency (UISO) | Potency (WaGa)

Cc1ncc([N+](=O)[O-])n1CC(C)O (configuration not stated)
inactive: Potency (MKL-1) | Potency (MKL-2) | outcome (NIH3T3) | Potency (UISO) | Potency (WaGa) | Potency (C33A) | Potency (CASKI) | Potency (Es-2) | Potency (HeLa) | Potency (Hek293T) | Potency (OV90) | Potency (PA-1) | Potency (SKOV3) | Potency (Tov-21-G) | Potency (Tov112D) | Potency (astro)
